Sampled rows, rich in hits. Any-hit rate of the full collection: about 4.6%.
IL1B NFkB pot: enhances IL-1B driven NFkB nuclear translocation; HUVEC IL-1B NFkB p65 nuclear translocation imaging; actives 0.3% (n = 94,000); AID 819; activation, % at 2 µM;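 active means activation above 40%, about the mean plus 3 SD, also judged a hit on visual image review; inconclusive means activation above 40% but not a hit on visual review; inactive means activation not above 40% and no visual hit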;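 further: percent activation is computed from the nuclear over cytoplasmic p65 intensity ratio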
Cav3 T inh: inhibitors of human Cav3.2 T-type calcium channel; O95180; Cav3.2-expressing cells, Fluo-4 calcium fluorescence FDSS; hits give low values; B-score at 10 µM; actives 4% (n = 100,000); AID 449739;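 active means single-dose well whose peak fluorescence ratio is a statistical outlier from its plate by either plate-standardised score or position-corrected B-score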
IL1B cytotox: HUVEC cytotoxicity counter-screen, IL-1B stimulated; actives 0.41% (n = 94,000); HUVEC cell count loss, Hoechst imaging; cell count reduction, % at 2 µM;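 active means cell count reduction more than 3 SD above the screen-wide mean, cut at about 70% in these data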
sEH inhibitor: blocks human soluble epoxide hydrolase activity. recombinant human sEH enzymatic activity assay. inhibition, % at 2 µM. P34913. actives 0.34% (n = 91,000); in the data active means inhibition above about 80%
Target sequence (P34913 whole entry, looked up): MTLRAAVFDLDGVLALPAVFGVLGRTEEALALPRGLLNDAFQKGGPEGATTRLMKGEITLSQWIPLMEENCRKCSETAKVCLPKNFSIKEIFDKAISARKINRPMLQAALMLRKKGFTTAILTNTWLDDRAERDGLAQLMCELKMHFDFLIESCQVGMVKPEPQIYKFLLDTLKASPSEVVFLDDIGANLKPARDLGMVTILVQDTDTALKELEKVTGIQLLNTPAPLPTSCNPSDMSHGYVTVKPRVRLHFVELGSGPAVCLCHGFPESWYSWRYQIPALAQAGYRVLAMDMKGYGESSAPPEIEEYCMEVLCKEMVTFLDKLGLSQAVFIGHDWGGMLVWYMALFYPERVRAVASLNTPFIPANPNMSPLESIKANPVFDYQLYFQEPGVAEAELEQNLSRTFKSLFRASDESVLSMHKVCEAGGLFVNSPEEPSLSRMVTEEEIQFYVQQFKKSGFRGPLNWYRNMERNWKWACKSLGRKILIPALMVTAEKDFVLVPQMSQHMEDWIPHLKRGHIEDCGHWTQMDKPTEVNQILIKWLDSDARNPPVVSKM
sEH act: increases human soluble epoxide hydrolase activity. P34913. purified human sEH enzymatic activity, activator screen. activation, % at 2 µM. actives 0.04% (n = 91,000); in the data active means activation above about 37%
NFkB transloc inh: blocks IL-1B driven NFkB nuclear translocation in HUVEC cells. HUVEC IL-1B NFkB p65 nuclear translocation imaging. actives 0.43% (n = 94,000). inhibition, % at 2 µM;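 active means inhibition above about 30% together with a positive call from visual inspection of the well image, limit read from the data; inconclusive means inhibition above a set limit but visual check negative; inactive means inhibition not above a set limit, visual check negative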;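 further: nuclear over cytoplasmic p65 intensity ratio measured by imaging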
Hits are given with their value; n = inactive; u = inconclusive; x = no result shown.

SMILES | IL1B NFkB pot | Cav3 T inh | IL1B cytotox | sEH inhibitor | sEH act | NFkB transloc inh
Fc1ccc(CNC(=S)Nc2ccc(Cl)cc2)cc1 | n | -4.3 | n | n | n | n
CC(=O)NC(Cc1ccccc1)C(=O)N1CCN(C(=O)c2cccs2)CC1 (centres undefined) | n | n | n | n | n | n
COc1ccc(Cl)cc1NC(=O)CN(C)C1CCCCC1 | n | n | n | n | n | n
CC1CCCC(C)N1C(=O)CSc1nc2ccccc2s1 (centres undefined) | n | n | n | n | n | n
CCOC(=O)c1c(C)[nH]c(C)c1C(=O)Cn1nnc(-c2ccccc2C)n1 | n | -10 | n | n | n | n
Cc1cccn2cc(-c3ccc(F)cc3)nc12 | n | n | n | n | n | n
Cc1cc2c(cc1C)NC(c1cccnc1)C1=C(CC(C)(C)CC1=O)N2 (centres undefined) | n | n | n | n | n | n
CCn1nc([N+](=O)[O-])c(C(C#N)c2nc3cc(C(F)(F)F)ccc3s2)c(Cl)c1=O (centres undefined) | n | -5.2 | n | n | n | n
Cc1cccc(-c2nc(CN3CCCC(C(=O)NC4CCCCCC4)C3)c(C)o2)c1 (centres undefined) | n | -6.9 | n | n | n | n
CC1=C(C(=O)Nc2ccccc2)C(c2ccco2)C(C#N)=C(SCC(=O)Nc2cccc(C)c2C)N1 (centres undefined) | n | -5.4 | n | n | n | n
CC(C)NC(=O)CSc1nc(Cc2cccs2)nc2ccccc12 | n | n | n | n | n | n
C=Cn1ccnc1P(=S)(c1ccc2c(c1)c1ccccc1n2CC)c1nccn1C=C | n | -5.18 | n | n | n | n
O=C(Nc1cccnc1)c1ccc2c(c1)C(=O)N(Cc1cccnc1)C2=O | n | n | n | n | n | n
CCOC(=O)c1cccc(NS(=O)(=O)c2ccc(NC(C)=O)cc2)c1 | n | n | n | n | n | n
O=C(/C=C/c1cccs1)c1ccc(Br)cc1 | 107 | n | n | n | n | n
CCOc1ccc(NC(=O)NCCCSC2CCCCC2)cc1 | n | n | n | 85 | n | n
Clc1cc(Sc2ccc(Br)cc2)nnc1-c1ccccc1 | n | -5.29 | n | n | n | n
COc1ccnc(NCc2cccnc2)c1C#N | n | n | n | n | n | n
O=[n+]1c2c(n([O-])c3c1CCCC3)CCCCC2 | n | n | n | n | n | n
COc1ccc(OC)c(C2C(C(=O)Nc3nc4ccccc4s3)=C(C)NC3=C2C(=O)CCC3)c1 (centres undefined) | u | -7.5 | n | n | n | n
COC(=O)c1sc(N2C(=O)C(O)=C(C(=O)c3ccc(C)o3)C2c2ccc(F)cc2)nc1C (centres undefined) | n | -4.9 | n | n | n | n
Cc1oc(-c2cccc(Cl)c2)nc1CN1CCCC(C(=O)NCc2ccco2)C1 (centres undefined) | n | n | n | n | n | n
COc1ccc(CNc2oc(Cc3cccc4ccccc34)nc2C#N)cc1 | n | -7 | n | n | n | n
CCOC(=O)c1cn(-c2ccccc2)nc1-c1cccnc1 | x | n | x | x | x | x
CCOC(=O)c1ccccc1-c1csc(NS(=O)(=O)c2ccc(Cl)cc2)n1 | n | -9.2 | n | n | n | n
SMILES | IL1B NFkB pot | Cav3 T inh | IL1B cytotox | sEH inhibitor | sEH act | NFkB transloc inh
Cc1ccc(C2N(C)c3ccccc3-c3nc4ccccc4n32)o1 (centres undefined) | n | -5.4 | n | n | n | n
CCN(CC(=O)NCc1cccs1)S(=O)(=O)c1ccc(C(C)C)cc1 | n | -4 | n | n | n | n
Cn1cc(CC(=O)Nc2cccc(C#N)c2)c2ccccc21 | n | -4.2 | n | n | n | n
CC(C)C(=O)N1CCN(c2c(Cl)cccc2[N+](=O)[O-])CC1 | n | n | n | n | n | n
Oc1ccc2oc3c(c2c1/C=N/n1cnnc1)CCCC3 | n | n | n | n | n | n
COc1ccc(CNC(=O)C2CCN(S(=O)(=O)c3cc(OC)ccc3OC)CC2)cc1 | n | n | n | n | n | n
COC(=O)c1sc(NC(=O)c2ccc(Cn3cc(Cl)cn3)o2)c(C#N)c1C | n | -3.7 | n | n | n | n
COc1ccc(CNC(=O)CSCc2cnn(-c3ccccc3)c2-n2cccc2)cc1 | n | -7 | n | n | n | n
Cc1cc(=O)n2[nH]c(SCc3ccccc3)nc2n1 | n | n | n | n | n | n
COc1cccc(-c2csc3nnc(SCC(=O)c4ccc(NC(C)=O)cc4)n23)c1 | n | n | n | n | n | n
CC(C)(C)n1nc2c(c1NC(=O)Cc1cccs1)CSC2 | n | n | n | x | x | n
Cc1cccc(C(=O)N2CCN(c3ccc([N+](=O)[O-])c(N4CCOCC4)c3)CC2)c1 | n | 3.7 | n | n | n | n
COC(=O)c1sc(NC(=O)c2cc3c(s2)CCCC3)nc1C | n | n | n | n | n | n
CCOc1ccc(NC(=O)CSc2nnc(C(C)C)n2CC)cc1 | u | n | 94.7 | n | n | n
Cc1ccccc1C(=O)c1cccn1CC(=O)NCC1CCCO1 (centres undefined) | n | n | n | n | n | n
O=C(C1CCC1)N1CCc2cc(S(=O)(=O)Nc3ccc4c(c3)OCCO4)ccc21 | n | n | n | x | x | n
Fc1ccc(Cn2c(SCc3ccc(F)c(F)c3)nnc2C(F)(F)F)cc1 | n | -3.8 | n | n | n | n
O=C(c1ccco1)N1CCN(C(=O)N2c3ccccc3Sc3ccccc32)CC1 | n | n | n | n | n | n
COc1ccc(Cn2c(=O)[nH]c3cc(C(=O)N4CCN(Cc5ccccc5)CC4)ccc3c2=O)cc1 | n | -7.55 | n | x | x | n
Cc1ccc(S(=O)(=O)N[C@H](C(=O)OCn2nnc3ccccc3c2=O)C(C)C)cc1 | n | -3.8 | n | n | n | n
CCc1ccc(Cn2nnc(C(=O)NCc3ccccc3OC)c2N)cc1 | n | -7.14 | n | x | x | n
O=C(Cn1cc(C(=O)COc2ccccc2)c2ccccc21)NCc1ccco1 | n | n | n | n | n | n
CCOC(=O)C1=NN(c2ccc(F)cc2)C2=NC(C)=C(C(=O)OC)C(c3cccs3)N12 (centres undefined) | n | n | n | n | n | n
Cc1ccc(Cl)cc1NC1=C/C(=N\S(=O)(=O)c2cccs2)c2ccccc2C1=O | 41.0 | x | n | n | n | n
CCOC(=O)c1oc2ccccc2c1CN1CCN(c2ccccc2)CC1 | n | -4.8 | n | n | n | n
SMILES | IL1B NFkB pot | Cav3 T inh | IL1B cytotox | sEH inhibitor | sEH act | NFkB transloc inh
CCOC(=O)c1ccccc1NC(=O)CSc1nnc(COc2ccccc2)n1CC | n | -5.66 | n | n | n | n
O=C1c2ccccc2NC(c2ccncc2)N1c1ccccn1 (centres undefined) | n | n | n | n | n | 62
Cc1cc(C)nc(SCc2nnc(SCC(=O)Nc3ccc(C)c(C)c3)n2Cc2ccco2)n1 | n | -8 | n | n | n | n
CCN(CC)c1ccc2cc(C(C)=O)c(=O)oc2c1 | n | -10.3 | n | n | n | n
Cc1ccc(CN(CC(=O)N/N=C/c2ccco2)S(=O)(=O)c2ccc(C)cc2)cc1 | n | n | n | n | n | n
CCn1ncc2c1C(=O)NC1c3ccccc3C(=O)N21 (centres undefined) | n | n | n | n | n | n

Source: PubChem (several laboratories)
